# Reference: PubChem BioAssay (EPA / NIEHS)
# Active and inactive are the calls of the source. Rule for the calls: active = hit-call score of the fitted dose curve at least 0.9, where 1 is the maximum; inactive = score below 0.9.
# Legend:
# [1] = APR_HepG2_CellLoss_72hr: Apredica 72-hour HepG2 Assay for Cell Loss (AID 2282915); settings: high-content imaging
# In short: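 HepG2 cells exposed 72 h to compound at 0.39–200 uM (10 concentrations, duplicate) in 0.5% DMSO. Fixed with 3.7% formaldehyde and Hoechst 33342-stained. Imaged at 20x; nuclear count gives cell number, fitted bidirectionally versus DMSO.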
# [2] = APR_HepG2_P-H2AX_72hr: Apredica 72-hour HepG2 Assay for H2AX Phosphorylation (AID 2282916); settings: imaging, actives raise or lower the signal;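 note: phospho-histone H2A.x immunostain intensity per cell marking DNA damage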
# In short: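 Phospho-histone H2A.x immunofluorescence, multiplexed with Hoechst and c-Jun, quantified by high-content imaging. Compounds applied to HepG2 for 72 h across ten concentrations (0.39–200 uM, 0.5% DMSO), in duplicate; DMSO baseline.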
# [3] = APR_HepG2_MitoMembPot_72hr: Apredica 72-hour HepG2 Assay for Mitochondrial Membrane Potential (AID 2282917); settings: imaging, actives raise or lower the signal
# In short: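 HepG2 cells dosed 72 hr with compound at 0.39–200 uM in duplicate, 0.5% v/v DMSO final. Mitochondria stained with 250 nM MitoTracker Red CMXRos for 30 min before formaldehyde fixation, imaged by high-content fluorescence; bidirectional fit versus DMSO.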
# [4] = APR_HepG2_MitoticArrest_72hr: Apredica 72-hour HepG2 Assay for Mitotic Arrest (AID 2282918); settings: high-content imaging, actives raise or lower the signal
# In short: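 HepG2 cells treated 72 h at 0.39–200 uM, 0.5% DMSO final; formaldehyde-fixed, stained with Hoechst 33342 and phospho-histone H3 antibody, imaged by high-content fluorescence; bidirectional fit versus DMSO.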
# [5] = APR_HepG2_MicrotubuleCSK_72hr: Apredica 72-hour HepG2 Assay for Microtubule CSK Stabilty (AID 2282919); settings: HepG2 microtubule cytoskeleton, high-content imaging, actives raise or lower the signal
# In short: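 HepG2, 72 hr cmpd exposure, 0.39–200 uM (10 pts, duplicate), 0.5% DMSO. 3.7% formaldehyde fix, 0.5% Triton perm, anti-alpha-tubulin/Cy5 plus Hoechst. HCS fluorescence intensity; bidirectional fit vs DMSO baseline; taxol as positive control.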
# [6] = APR_HepG2_StressKinase_72hr: Apredica 72-hour HepG2 Assay for Stress Kinase (AID 2282921); settings: HepG2 stress kinase (phospho-c-Jun) imaging, actives raise or lower the signal
# In short: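 Stress kinase signal is phospho-c-Jun immunofluorescence (1:500 primary, Cy3 secondary) in fixed, permeabilized human HepG2 cells imaged at 20x. Exposure lasted 72 hr over ten concentrations from 0.39 to 200 uM, 0.5% DMSO, in duplicate. Bidirectional fit versus DMSO.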
# [7] = APR_HepG2_StressKinase_24hr: Apredica 24-hour HepG2 Assay for Stress Kinase (AID 2282922); settings: HepG2 stress kinase (phospho-c-Jun) imaging, actives raise or lower the signal
# In short: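 Read-out: phospho-c-Jun immunofluorescence (Cy3 secondary) quantified by high-content imaging at 20x, nuclei defined by Hoechst 33342. Human HepG2 liver cells dosed 24 hr, 0.39–200 uM, DMSO 0.5% v/v; gain or loss of signal fitted relative to DMSO.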
# [8] = APR_HepG2_MitoMass_72hr: Apredica 72-hour HepG2 Assay for Mitochondrial Mass (AID 2282924); settings: high-content imaging, actives raise or lower the signal;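 note: MitoTracker Red CMXRos stain intensity per cell imaged as mitochondrial mass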
# In short: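 Read-out: MitoTracker Red fluorescence intensity from automated imaging (20x, six fields per well) in human HepG2 liver cells. Dosing ran 72 hr, 0.39–200 uM, 0.5% DMSO; bidirectional curve fitting versus DMSO baseline.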
# [9] = APR_HepG2_NuclearSize_72hr: Apredica 72-hour HepG2 Assay for Nuclear Size (AID 2282925); settings: high-content imaging, actives raise or lower the signal
# In short: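 Read-out: nuclear diameter from Hoechst 33342 images (ArrayScan, 20x, six fields/well), via cell-cycle image analysis. HepG2 were dosed 0.39–200 uM for 72 hr in 0.5% DMSO. Bidirectional fit relative to DMSO.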
# [10] = ATG_CRE_CIS: Attagene CIS-FACTORIAL HepG2 Assay for human cAMP Responsive Element (CRE) binding protein 3 (AID 2282926); settings: HepG2 CRE cis-reporter, Attagene multiplexed mRNA; actives raise or lower the signal
# In short: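 Induced reporter mRNA from a CRE cis element, measured in HepG2 among many multiplexed units at 24 h. Detection used RT-PCR plus capillary electrophoresis of fluorescent fragments; DMSO served as negative control.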
# [11] = target: CCAAT/enhancer-binding protein beta (Homo sapiens) (UniProt P17676); experiment: ATG_C_EBP_CIS: Attagene CIS-FACTORIAL HepG2 Assay for human CCAAT/Enhancer Binding Protein (C/EBP) beta (AID 2282927); settings: HepG2 Attagene cis-factorial transcription factor reporter; actives raise or lower the signal
# Sequence of CCAAT/enhancer-binding protein beta (Homo sapiens) (P17676 whole entry, looked up): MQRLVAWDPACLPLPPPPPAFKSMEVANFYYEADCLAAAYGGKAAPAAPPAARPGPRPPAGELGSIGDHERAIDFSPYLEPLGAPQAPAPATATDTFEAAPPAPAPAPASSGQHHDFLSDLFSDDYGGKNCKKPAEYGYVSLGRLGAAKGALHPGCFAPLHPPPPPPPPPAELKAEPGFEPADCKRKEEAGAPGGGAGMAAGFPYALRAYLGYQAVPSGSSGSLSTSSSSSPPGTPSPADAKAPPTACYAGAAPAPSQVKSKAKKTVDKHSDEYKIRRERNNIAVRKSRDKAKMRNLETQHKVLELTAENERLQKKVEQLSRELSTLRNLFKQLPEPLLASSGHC
# In short: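 HepG2, transient MRTU transfection, 24 h treatment. RT-PCR plus CE fluorescence; DMSO negative control, bidirectional fit.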
# [12] = ATG_CMV_CIS: Attagene CIS-FACTORIAL HepG2 Assay for human CMV (Internal Marker) (AID 2282928); settings: HepG2 CMV promoter reporter, transcription factor profiling; actives raise or lower the signal;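 note: endpoint acts as a background internal control marker rather than a target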
# In short: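 Reporter transcripts from transfected HepG2 cells are isolated after 24 h of chemical dosing, reverse-transcribed and amplified. Fragments labeled with 6-FAM are cut with HpaI and quantified by capillary electrophoresis; DMSO defines baseline.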
# [13] = ATG_DR4_LXR_CIS: Attagene CIS-FACTORIAL HepG2 Assay for human Liver X Receptor (LXR), DR4 submotif (AID 2282929); settings: HepG2 Attagene DR4 cis-reporter, mRNA transcription; actives raise or lower the signal
# In short: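 Total RNA from 24 h-treated, MRTU-transfected HepG2 cells underwent reverse transcription, PCR, fluorescent primer extension and restriction digestion before capillary electrophoresis. Both increases and decreases in reporter signal were fitted against DMSO.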
# [14] = target: Aryl hydrocarbon receptor (Homo sapiens) (UniProt P35869); experiment: ATG_Ahr_CIS: Attagene CIS-FACTORIAL HepG2 Assay for human Aryl Hydrocarbon Receptor (Ahr) (AID 2282930); settings: HepG2 AhR cis-factorial reporter transcription; actives raise or lower the signal
# Sequence of Aryl hydrocarbon receptor (Homo sapiens) (P35869 whole entry, looked up): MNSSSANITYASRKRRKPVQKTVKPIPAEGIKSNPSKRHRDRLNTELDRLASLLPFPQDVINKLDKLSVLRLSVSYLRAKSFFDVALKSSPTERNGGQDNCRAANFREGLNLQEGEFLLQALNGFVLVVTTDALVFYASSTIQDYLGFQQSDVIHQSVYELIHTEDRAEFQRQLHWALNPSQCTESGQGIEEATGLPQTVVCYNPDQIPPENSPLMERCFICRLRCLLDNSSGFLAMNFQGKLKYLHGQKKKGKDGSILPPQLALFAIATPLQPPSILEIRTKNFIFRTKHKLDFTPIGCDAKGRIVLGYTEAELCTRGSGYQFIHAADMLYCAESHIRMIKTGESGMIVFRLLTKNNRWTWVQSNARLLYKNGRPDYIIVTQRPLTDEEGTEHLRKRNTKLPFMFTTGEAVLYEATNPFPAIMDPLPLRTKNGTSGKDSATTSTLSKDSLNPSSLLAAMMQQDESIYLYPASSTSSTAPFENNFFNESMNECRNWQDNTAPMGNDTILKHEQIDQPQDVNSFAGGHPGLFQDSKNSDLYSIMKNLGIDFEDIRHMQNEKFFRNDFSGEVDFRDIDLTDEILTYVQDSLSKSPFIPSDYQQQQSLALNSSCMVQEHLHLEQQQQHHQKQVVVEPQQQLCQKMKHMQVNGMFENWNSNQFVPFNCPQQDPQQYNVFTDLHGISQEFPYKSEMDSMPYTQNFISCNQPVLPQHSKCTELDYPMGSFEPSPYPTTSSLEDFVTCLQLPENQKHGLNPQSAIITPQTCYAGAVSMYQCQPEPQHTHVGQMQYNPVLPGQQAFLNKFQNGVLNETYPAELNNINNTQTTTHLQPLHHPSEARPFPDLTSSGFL
# In short: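 Endogenous factor activity is tracked through cis-promoter reporter units transfected into HepG2 cells. Transcript levels at 24 h are read by fluorescent RT-PCR and capillary electrophoresis, with activity in either direction scored relative to DMSO.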
# [15] = ATG_AP_1_CIS: Attagene CIS-FACTORIAL HepG2 Assay for human Activator Protein 1 (AP-1) (AID 2282931); settings: HepG2 Attagene cis-factorial AP-1 reporter mRNA; actives raise or lower the signal
# In short: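 HepG2, transient cis-reporter transfection; 24 h; readout RT-PCR/CE fluorescence; DMSO baseline, gain and loss fitted.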
# [16] = ATG_AP_2_CIS: Attagene CIS-FACTORIAL HepG2 Assay for human Activator Protein 2 (AP-2) (AID 2282932); settings: HepG2 AP-2 cis-reporter, Attagene transcription factor profiling; actives raise or lower the signal
# In short: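 Liver-derived HepG2 line, cis-reporter system measuring endogenous factors; 24 h dosing; reporter mRNA detected by fluorescent RT-PCR and capillary electrophoresis.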
# [17] = ATG_BRE_CIS: Attagene CIS-FACTORIAL HepG2 Assay for human Bone Morphogenetic Protein (BMP) Response Element (BRE) (AID 2282933); settings: HepG2 BMP response element reporter, Attagene transcription factor profiling; actives raise or lower the signal
# In short: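 A HepG2 multiplex reporter system measured inducible reporter mRNA 24 h post-dosing. Detection: RT-PCR, 6-FAM primer extension, HpaI digestion, capillary electrophoresis. Activity fitted bidirectionally relative to DMSO.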
# [18] = target: Retinoic acid receptor alpha (Homo sapiens) (UniProt P10276); experiment: ATG_DR5_RAR_CIS: Attagene CIS-FACTORIAL HepG2 Assay for human Retinoic Acid Receptor Alpha (RARE), DR5 submotif (AID 2282934); settings: HepG2 Attagene cis-factorial RARE DR5 reporter, mRNA; actives raise or lower the signal;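 note: reporter responds to endogenous RAR alpha beta and gamma in HepG2 not RARA alone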
# Sequence of Retinoic acid receptor alpha (Homo sapiens) (P10276 whole entry, looked up): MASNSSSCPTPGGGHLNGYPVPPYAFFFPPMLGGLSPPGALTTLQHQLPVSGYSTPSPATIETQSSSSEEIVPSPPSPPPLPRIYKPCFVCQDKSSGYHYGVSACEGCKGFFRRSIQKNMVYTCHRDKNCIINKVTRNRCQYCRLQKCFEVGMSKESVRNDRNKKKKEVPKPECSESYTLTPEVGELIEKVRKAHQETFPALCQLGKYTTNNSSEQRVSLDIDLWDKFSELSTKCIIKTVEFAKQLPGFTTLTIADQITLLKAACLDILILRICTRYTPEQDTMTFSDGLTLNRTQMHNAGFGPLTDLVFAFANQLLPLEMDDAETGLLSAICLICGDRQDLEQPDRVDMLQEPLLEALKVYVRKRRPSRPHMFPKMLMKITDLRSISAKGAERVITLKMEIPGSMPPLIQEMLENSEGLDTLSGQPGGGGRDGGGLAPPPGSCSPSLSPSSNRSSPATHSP
# In short: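 After 24 h of chemical exposure, transiently transfected HepG2 cells were lysed for total RNA; the DR5-regulated reporter transcript was quantified via RT-PCR and capillary electrophoresis, with activity fitted bidirectionally against DMSO.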
# [19] = APR_HepG2_p53Act_72hr: Apredica 72-hour HepG2 Assay for p53 Activation (AID 2282923); settings: high-content imaging, actives raise or lower the signal;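 note: average cellular p53 protein immunofluorescence intensity in HepG2 cells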
# In short: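 After 72 h with compound (ten points, 0.39 to 200 uM, final DMSO 0.5% v/v), fixed HepG2 cells were labelled with sheep anti-p53 and Hoechst 33342 and imaged; gain or loss versus DMSO scored.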
smiles,measurement,setting,value
COCc1cnc(C2=NC(C)(C(C)C)C(=O)N2)c(C(=O)O)c1 (configuration not stated),outcome,[1],inactive
same,outcome,[2],inactive
same,outcome,[3],inactive
same,outcome,[4],inactive
same,outcome,[5],inactive
same,outcome,[6],inactive
same,outcome,[7],inactive
same,outcome,[8],inactive
same,outcome,[9],inactive
same,outcome,[10],inactive
same,outcome,[11],inactive
same,outcome,[12],inactive
same,outcome,[13],inactive
same,outcome,[14],inactive
same,outcome,[15],inactive
same,outcome,[16],inactive
same,outcome,[17],inactive
CCOc1cc(C(C)(C)C)ccc1C1COC(c2c(F)cccc2F)=N1 (configuration not stated),AC50,[1],103 µM (active)
same,outcome,[2],inactive
same,outcome,[3],inactive
same,outcome,[4],inactive
same,AC50,[5],47.2 µM (active)
same,outcome,[6],inactive
same,outcome,[7],inactive
same,outcome,[8],inactive
same,outcome,[9],inactive
same,AC50,[10],4.09 µM (active)
same,outcome,[11],inactive
same,outcome,[12],inactive
same,AC50,[13],13.2 µM (active)
same,outcome,[14],inactive
same,outcome,[15],inactive
same,outcome,[16],inactive
same,outcome,[17],inactive
same,AC50,[18],4.26 µM (active)
CCCCC(C#N)(Cn1cncn1)c1ccc(Cl)cc1 (configuration not stated),AC50,[1],103 µM (active)
same,outcome,[2],inactive
same,outcome,[3],inactive
same,outcome,[4],inactive
same,outcome,[5],inactive
same,outcome,[6],inactive
same,outcome,[7],inactive
same,outcome,[19],inactive
same,outcome,[8],inactive
same,outcome,[9],inactive
same,outcome,[10],inactive
same,outcome,[11],inactive
same,outcome,[12],inactive
same,outcome,[13],inactive
same,outcome,[14],inactive
same,outcome,[15],inactive
same,outcome,[16],inactive
same,outcome,[17],inactive
CCN(CC)c1nc(C)cc(OP(=S)(OC)OC)n1,outcome,[1],inactive
same,outcome,[2],inactive
same,outcome,[3],inactive
same,outcome,[4],inactive
same,outcome,[5],inactive
same,outcome,[6],inactive
same,outcome,[7],inactive
same,outcome,[19],inactive
same,outcome,[8],inactive
same,outcome,[9],inactive
same,AC50,[10],21.9 µM (active)
same,outcome,[11],inactive
same,outcome,[12],inactive
same,AC50,[13],50 µM (active)
same,AC50,[14],30.7 µM (active)
same,outcome,[15],inactive
same,outcome,[16],inactive
same,outcome,[17],inactive
COCC(C)N(C(=O)CCl)c1c(C)csc1C (configuration not stated),AC50,[1],51.5 µM (active)
same,outcome,[2],inactive
same,outcome,[3],inactive
same,AC50,[4],103 µM (active)
same,AC50,[5],105 µM (active)
same,outcome,[6],inactive
same,outcome,[7],inactive
same,outcome,[19],inactive
same,outcome,[8],inactive
same,outcome,[9],inactive
same,AC50,[10],1.83 µM (active)
same,outcome,[11],inactive
same,outcome,[12],inactive
same,outcome,[13],inactive
same,outcome,[14],inactive
same,outcome,[15],inactive
same,outcome,[16],inactive
same,outcome,[17],inactive
N#CN=C1SCCN1Cc1ccc(Cl)nc1,outcome,[1],inactive
same,outcome,[2],inactive
same,outcome,[3],inactive
same,outcome,[4],inactive
same,outcome,[5],inactive
same,outcome,[6],inactive
same,outcome,[7],inactive
same,outcome,[19],inactive
same,outcome,[8],inactive
same,outcome,[9],inactive
same,outcome,[10],inactive
same,outcome,[11],inactive
same,outcome,[12],inactive
same,outcome,[13],inactive
same,outcome,[14],inactive
same,outcome,[15],inactive
same,outcome,[16],inactive
same,outcome,[17],inactive
